The source of these data is ChEMBL document CHEMBL2218924, “A broad activity screen in support of a chemogenomic map for kinase signalling research and drug discovery” (Biochem J, 2013).

For test [1], the target named is T1, Serine/threonine-protein kinase TBK1 (Homo sapiens) (UniProt Q9UHD2).
T1 sequence (whole entry): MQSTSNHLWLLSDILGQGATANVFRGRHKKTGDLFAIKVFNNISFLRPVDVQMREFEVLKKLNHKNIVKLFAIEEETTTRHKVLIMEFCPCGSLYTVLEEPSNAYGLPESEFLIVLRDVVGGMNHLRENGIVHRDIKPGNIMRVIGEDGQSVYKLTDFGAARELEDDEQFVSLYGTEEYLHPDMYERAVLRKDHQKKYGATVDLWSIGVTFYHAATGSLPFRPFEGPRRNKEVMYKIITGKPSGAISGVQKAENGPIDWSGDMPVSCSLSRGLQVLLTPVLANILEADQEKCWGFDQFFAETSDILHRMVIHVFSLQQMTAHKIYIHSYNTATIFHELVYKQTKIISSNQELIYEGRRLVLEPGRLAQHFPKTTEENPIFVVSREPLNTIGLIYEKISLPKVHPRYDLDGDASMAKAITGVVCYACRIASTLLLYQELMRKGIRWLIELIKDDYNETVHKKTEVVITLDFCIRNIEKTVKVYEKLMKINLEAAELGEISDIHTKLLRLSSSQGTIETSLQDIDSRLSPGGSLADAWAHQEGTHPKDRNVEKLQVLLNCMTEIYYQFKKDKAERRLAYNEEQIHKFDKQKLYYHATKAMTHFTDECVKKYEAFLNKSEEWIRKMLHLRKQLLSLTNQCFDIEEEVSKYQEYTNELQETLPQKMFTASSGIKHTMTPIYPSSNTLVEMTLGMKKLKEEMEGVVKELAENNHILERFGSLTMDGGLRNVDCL
Conditions: at 10 µM.

Test [2] concerns the target T2, TGF-beta receptor type-1 (Homo sapiens) (UniProt P36897).
T2 sequence (whole entry): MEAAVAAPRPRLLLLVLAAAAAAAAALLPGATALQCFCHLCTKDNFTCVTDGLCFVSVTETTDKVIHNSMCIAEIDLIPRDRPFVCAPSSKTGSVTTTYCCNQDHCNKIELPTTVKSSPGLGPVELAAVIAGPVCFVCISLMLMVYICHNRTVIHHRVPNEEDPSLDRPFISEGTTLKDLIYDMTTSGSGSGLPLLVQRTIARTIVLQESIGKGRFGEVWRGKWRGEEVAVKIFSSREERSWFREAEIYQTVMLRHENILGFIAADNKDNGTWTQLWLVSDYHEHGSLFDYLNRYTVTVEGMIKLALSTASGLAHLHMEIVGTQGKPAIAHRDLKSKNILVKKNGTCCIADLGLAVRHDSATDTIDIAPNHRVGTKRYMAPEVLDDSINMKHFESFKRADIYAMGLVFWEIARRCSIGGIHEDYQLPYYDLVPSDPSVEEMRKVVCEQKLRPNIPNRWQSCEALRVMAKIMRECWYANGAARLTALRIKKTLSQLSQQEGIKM
The note with it: at 1 µM.

For test [3], the target named is T2, TGF-beta receptor type-1 (Homo sapiens). Conditions: at 10 µM.
Test [4] has as its target Insulin-like growth factor 1 receptor (Homo sapiens) (UniProt P08069). The note with it: at 1 µM.
Test [5] shares this target. Conditions: at 10 µM.
The target of test [6] is T3, Inhibitor of nuclear factor kappa-B kinase subunit alpha (Homo sapiens) (UniProt O15111).
T3 sequence (whole entry): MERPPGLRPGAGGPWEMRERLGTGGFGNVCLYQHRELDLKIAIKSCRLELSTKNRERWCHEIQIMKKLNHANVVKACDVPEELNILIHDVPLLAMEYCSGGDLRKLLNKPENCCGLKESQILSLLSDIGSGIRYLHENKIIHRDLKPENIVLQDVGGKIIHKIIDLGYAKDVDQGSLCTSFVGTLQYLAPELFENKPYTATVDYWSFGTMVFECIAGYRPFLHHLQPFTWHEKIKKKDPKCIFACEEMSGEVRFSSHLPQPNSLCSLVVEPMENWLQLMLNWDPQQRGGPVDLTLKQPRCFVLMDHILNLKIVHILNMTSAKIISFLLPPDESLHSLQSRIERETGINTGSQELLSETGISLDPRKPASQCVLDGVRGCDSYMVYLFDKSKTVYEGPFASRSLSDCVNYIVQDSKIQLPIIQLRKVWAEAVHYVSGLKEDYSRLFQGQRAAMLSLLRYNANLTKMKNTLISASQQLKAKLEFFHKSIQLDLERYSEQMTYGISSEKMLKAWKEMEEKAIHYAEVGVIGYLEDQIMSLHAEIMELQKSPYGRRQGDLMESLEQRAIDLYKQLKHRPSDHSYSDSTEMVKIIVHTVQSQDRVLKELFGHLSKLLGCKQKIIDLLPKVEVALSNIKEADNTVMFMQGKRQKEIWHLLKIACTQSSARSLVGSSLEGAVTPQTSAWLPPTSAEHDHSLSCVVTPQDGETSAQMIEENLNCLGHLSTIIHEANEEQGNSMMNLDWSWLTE
Conditions: at 1 µM.

The target in test [7] is T3, Inhibitor of nuclear factor kappa-B kinase subunit alpha (Homo sapiens). Conditions: at 10 µM.
Test [8] addresses T4, Inhibitor of nuclear factor kappa-B kinase subunit beta (Homo sapiens) (UniProt O14920).
T4 sequence (whole entry): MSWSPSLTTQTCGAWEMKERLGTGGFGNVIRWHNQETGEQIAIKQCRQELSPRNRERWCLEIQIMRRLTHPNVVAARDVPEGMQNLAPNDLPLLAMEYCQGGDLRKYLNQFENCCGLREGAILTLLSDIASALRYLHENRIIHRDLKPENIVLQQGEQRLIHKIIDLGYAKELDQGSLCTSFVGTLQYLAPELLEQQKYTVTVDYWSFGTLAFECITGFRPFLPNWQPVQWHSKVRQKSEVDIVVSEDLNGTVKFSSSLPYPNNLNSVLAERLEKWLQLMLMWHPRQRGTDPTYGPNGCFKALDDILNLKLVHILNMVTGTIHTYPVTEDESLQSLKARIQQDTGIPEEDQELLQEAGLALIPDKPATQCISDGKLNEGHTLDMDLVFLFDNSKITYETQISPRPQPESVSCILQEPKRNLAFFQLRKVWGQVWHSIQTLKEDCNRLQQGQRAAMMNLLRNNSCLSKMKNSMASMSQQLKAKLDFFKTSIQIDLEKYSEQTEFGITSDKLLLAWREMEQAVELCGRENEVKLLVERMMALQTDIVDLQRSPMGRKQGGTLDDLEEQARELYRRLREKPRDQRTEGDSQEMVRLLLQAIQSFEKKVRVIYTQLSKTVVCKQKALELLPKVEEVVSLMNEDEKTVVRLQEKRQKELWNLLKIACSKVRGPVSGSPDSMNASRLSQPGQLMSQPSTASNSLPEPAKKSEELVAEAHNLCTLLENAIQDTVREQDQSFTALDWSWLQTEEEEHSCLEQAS
The note with it: at 1 µM.

In test [9] the target is T4, Inhibitor of nuclear factor kappa-B kinase subunit beta (Homo sapiens). Conditions: at 10 µM.
The target in test [10] is Insulin receptor (Homo sapiens) (UniProt P06213). Conditions: at 1 µM.
Sequence of Insulin receptor (Homo sapiens) (P06213 28-758 limits assumed): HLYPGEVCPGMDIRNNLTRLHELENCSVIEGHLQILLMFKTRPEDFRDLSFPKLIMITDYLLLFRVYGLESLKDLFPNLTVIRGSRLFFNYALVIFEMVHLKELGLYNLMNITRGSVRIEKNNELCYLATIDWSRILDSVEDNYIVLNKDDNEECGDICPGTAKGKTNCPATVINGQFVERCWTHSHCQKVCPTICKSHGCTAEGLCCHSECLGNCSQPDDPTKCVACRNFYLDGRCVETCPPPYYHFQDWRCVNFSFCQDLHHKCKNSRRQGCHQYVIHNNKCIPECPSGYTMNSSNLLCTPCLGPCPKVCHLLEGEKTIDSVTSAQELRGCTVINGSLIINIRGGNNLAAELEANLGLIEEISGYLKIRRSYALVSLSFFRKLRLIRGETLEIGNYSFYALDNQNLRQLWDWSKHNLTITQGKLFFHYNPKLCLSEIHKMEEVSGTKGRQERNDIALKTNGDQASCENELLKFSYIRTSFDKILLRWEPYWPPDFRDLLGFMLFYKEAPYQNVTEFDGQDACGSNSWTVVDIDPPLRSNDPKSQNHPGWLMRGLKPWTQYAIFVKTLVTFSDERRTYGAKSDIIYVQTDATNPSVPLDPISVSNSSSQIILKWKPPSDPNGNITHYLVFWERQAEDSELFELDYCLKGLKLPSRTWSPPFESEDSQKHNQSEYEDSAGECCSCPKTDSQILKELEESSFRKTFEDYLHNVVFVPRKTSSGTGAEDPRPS
Sequence of Insulin receptor (Homo sapiens) (P06213 763-1382 limits assumed): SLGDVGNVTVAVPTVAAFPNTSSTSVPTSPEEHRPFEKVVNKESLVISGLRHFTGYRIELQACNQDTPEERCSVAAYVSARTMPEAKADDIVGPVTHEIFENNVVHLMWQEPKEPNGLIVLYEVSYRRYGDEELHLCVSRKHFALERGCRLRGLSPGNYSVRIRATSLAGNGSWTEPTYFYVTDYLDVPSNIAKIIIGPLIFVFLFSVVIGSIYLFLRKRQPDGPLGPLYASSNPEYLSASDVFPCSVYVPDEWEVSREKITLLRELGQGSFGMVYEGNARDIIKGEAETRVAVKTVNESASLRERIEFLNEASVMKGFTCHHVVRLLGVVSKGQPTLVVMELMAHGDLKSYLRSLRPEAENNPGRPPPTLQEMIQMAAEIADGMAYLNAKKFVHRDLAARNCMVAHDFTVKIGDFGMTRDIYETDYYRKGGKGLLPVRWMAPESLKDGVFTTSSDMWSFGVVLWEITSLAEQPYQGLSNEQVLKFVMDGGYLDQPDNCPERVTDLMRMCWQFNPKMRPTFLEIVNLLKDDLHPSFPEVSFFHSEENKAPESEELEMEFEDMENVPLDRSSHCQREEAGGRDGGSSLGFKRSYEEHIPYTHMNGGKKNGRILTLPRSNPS
Test [11] shares this target. The note with it: at 10 µM.
For test [12], the target named is Interleukin-1 receptor-associated kinase 1 (Homo sapiens) (UniProt P51617). Conditions: at 1 µM.
Sequence of Interleukin-1 receptor-associated kinase 1 (Homo sapiens) (P51617 whole entry, looked up): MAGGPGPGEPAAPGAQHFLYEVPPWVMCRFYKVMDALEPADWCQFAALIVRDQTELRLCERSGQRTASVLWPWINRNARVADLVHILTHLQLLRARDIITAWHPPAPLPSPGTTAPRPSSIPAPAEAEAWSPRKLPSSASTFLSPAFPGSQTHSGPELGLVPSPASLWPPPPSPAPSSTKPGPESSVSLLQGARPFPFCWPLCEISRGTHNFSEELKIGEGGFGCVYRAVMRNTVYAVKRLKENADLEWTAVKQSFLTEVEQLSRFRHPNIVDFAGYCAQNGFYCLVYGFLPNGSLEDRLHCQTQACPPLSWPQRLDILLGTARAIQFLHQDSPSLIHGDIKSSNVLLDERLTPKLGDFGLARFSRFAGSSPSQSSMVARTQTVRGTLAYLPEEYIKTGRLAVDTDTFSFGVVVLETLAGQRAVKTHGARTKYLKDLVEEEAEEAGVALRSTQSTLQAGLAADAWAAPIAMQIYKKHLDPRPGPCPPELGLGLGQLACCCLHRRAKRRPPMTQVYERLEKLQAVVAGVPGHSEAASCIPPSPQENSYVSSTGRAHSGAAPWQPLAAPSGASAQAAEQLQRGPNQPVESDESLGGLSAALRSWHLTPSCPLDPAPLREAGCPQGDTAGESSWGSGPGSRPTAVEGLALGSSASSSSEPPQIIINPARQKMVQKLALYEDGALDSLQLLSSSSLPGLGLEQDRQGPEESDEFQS
Test [13] has the same target. The note with it: at 10 µM.
For test [14], the target named is T5, Interleukin-1 receptor-associated kinase 4 (Homo sapiens) (UniProt Q9NWZ3).
T5 sequence (whole entry): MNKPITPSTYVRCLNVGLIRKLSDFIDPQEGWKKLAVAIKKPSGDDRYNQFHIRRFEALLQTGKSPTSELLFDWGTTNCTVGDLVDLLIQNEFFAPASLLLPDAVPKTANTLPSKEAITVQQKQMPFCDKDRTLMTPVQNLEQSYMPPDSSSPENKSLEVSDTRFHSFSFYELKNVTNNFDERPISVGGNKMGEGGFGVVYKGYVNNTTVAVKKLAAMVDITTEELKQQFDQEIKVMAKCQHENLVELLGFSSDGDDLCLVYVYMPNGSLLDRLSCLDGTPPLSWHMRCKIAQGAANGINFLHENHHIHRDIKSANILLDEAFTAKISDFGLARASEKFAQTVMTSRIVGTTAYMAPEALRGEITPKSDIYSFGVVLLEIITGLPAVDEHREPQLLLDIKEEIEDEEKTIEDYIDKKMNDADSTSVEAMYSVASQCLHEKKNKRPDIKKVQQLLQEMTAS
Conditions: at 1 µM.

Test [15] concerns the target T5, Interleukin-1 receptor-associated kinase 4 (Homo sapiens). Conditions: at 10 µM.
Test [16] concerns the target Insulin receptor-related protein (Homo sapiens) (UniProt P14616). The note with it: at 1 µM.
Test [17] shares this target. Conditions: at 10 µM.
Test [18] concerns the target T6, Tyrosine-protein kinase ITK/TSK (Homo sapiens) (UniProt Q08881).
T6 sequence (whole entry): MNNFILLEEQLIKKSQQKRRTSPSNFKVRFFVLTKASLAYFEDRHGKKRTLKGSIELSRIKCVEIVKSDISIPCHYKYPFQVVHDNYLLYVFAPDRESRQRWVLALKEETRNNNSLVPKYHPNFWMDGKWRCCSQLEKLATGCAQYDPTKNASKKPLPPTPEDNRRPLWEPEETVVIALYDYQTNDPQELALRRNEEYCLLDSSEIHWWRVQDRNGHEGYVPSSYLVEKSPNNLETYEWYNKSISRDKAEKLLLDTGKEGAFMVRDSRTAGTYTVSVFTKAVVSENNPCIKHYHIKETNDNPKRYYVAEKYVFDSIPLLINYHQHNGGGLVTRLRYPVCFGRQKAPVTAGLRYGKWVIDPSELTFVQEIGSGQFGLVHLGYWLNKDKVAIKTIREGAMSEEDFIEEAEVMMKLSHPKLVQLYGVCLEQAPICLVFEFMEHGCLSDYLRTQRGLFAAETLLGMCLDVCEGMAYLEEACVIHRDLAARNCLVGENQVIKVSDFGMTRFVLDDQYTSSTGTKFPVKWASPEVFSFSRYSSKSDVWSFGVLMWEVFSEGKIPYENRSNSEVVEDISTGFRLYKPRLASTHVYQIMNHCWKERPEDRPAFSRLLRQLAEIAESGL
Conditions: at 1 µM.

Test [19] addresses Insulin receptor (Homo sapiens) (UniProt P06213). Conditions: at 1 µM. The source holds these as a separate data set.
Test [20] has the same target. Conditions: at 10 µM. This is another data set of the same source.

Sequence of Insulin receptor-related protein (Homo sapiens) (P14616 27-742 limits assumed): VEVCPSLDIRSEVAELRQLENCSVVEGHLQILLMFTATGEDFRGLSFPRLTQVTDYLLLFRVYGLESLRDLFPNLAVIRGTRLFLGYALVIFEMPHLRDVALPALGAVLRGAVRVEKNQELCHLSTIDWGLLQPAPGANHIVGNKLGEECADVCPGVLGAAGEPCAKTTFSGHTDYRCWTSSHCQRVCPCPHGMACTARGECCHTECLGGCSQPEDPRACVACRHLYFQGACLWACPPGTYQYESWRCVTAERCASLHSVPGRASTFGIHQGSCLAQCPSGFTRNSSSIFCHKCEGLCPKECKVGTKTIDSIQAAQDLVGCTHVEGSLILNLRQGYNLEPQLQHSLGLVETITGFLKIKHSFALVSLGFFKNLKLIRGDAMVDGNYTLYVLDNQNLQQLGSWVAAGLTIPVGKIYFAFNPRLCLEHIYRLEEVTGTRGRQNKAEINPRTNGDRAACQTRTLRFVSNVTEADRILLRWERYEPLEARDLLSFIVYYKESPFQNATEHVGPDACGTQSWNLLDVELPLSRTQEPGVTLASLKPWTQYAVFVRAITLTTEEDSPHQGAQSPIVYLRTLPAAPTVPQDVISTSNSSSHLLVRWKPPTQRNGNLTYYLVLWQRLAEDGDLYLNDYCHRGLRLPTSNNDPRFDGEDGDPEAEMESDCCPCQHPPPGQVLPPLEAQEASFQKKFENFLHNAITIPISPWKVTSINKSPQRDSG
Sequence of Insulin receptor-related protein (Homo sapiens) (P14616 747-1297 limits assumed): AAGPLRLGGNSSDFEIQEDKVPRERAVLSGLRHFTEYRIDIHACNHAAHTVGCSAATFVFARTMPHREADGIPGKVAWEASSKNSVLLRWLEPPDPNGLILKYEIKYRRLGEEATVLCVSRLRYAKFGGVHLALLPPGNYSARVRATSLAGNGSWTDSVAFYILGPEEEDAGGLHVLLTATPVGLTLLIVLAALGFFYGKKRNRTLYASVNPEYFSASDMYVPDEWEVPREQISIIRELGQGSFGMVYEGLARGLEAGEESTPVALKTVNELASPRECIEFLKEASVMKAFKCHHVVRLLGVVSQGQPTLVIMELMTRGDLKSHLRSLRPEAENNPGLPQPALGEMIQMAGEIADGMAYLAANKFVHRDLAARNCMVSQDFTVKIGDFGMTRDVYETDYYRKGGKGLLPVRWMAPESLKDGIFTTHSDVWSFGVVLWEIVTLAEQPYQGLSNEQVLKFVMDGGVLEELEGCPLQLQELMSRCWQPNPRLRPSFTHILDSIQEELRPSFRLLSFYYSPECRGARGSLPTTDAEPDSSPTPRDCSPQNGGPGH
Sequence of Insulin-like growth factor 1 receptor (Homo sapiens) (P08069 31-736 limits assumed): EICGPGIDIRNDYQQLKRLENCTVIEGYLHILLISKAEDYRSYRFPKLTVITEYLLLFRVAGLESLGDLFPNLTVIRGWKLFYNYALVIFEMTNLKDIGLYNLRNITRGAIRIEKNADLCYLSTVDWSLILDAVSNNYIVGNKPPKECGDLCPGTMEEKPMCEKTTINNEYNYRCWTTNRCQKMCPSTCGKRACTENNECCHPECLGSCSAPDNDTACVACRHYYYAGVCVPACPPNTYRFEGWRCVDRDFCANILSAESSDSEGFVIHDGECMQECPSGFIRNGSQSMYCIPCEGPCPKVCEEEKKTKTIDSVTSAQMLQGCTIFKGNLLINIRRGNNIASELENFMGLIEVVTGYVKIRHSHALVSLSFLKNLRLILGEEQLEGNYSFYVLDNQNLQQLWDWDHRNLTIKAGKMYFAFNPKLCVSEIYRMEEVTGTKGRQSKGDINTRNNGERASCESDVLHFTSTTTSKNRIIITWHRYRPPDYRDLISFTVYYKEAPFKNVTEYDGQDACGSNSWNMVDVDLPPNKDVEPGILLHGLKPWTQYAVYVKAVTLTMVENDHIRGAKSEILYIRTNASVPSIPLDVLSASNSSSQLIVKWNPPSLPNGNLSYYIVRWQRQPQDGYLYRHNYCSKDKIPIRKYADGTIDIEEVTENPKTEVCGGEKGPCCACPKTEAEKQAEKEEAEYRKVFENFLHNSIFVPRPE
Sequence of Insulin-like growth factor 1 receptor (Homo sapiens) (P08069 741-1367 limits assumed): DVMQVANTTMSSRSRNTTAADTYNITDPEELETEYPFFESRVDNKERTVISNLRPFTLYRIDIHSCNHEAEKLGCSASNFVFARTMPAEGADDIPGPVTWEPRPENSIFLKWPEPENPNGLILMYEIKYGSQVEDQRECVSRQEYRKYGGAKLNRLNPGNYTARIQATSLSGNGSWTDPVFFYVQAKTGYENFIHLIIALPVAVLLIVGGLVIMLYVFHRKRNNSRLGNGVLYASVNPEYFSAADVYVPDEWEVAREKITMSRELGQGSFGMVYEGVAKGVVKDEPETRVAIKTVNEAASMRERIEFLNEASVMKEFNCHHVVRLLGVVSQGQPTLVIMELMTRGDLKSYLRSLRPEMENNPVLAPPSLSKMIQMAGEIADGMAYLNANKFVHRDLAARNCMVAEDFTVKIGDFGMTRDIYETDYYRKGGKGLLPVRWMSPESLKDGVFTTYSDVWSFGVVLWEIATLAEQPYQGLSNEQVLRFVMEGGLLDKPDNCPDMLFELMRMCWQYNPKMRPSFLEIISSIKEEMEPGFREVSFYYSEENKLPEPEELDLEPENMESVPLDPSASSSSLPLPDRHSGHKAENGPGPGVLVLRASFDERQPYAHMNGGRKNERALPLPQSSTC

Broadly, the residual activity is the signal under treatment as a percentage of the control signal. Regarding `CCCCc1c(-c2ccc(OC)cc2)[nH]c2nccnc12`, the residual activity in test [1] was determined as 59%; in [2], 84%; in test [3], 73%; in test [4], 61%; in test [5] it was 51%; in test [6], 87%. In addition, the residual activity in [7] is 87%; in [8] it was 109%; in test [9], 101%; in [10] it was 66%; in test [11], 75%; in test [12], 62%. Also, the residual activity in test [13] came to 81%; in test [14], 79%; in test [15], 65%; in [16] it was 100%; in test [17], 88%; in test [18] it was 82%.

As to `COc1cc2nccc(Oc3ccc(NC(=S)NC(=O)c4ccccc4C)cc3)c2cc1OC`, the residual activity in [1] is 48%; in [2], 78%; in test [3], 77%; in test [4] it was 87%; in test [5], 73%; in test [19], 92%. Also, the residual activity in [20] stood at 138%; in test [10], 97%; in [11], 92%; in [12], 79%; in test [13], 67%; in test [14], 96%. The results for the residual activity in [16], in test [17] and in test [18] were 121%, 74% and 79%, respectively.

In the case of `Nc1n[nH]c2nc3ccccc3nc12`, the residual activity in test [1] was found to be 63%; in test [2], 91%; in test [3], 82%; in test [6], 93%; in test [7] it was 69%; in test [8], 122%. Further, the residual activity in test [9] is 90%; in [12], 98%; in [13] it was 98%; in test [14], 93%; in test [15], 67%; in test [16], 122%. For the same molecule, the residual activity in test [17] stood at 86%.

For `N#C/C(=C1/Nc2ccccc2S1)c1ccnc(NCCc2cccnc2)n1`, the residual activity in [1] was 40%; in [2] it was 96%; in test [3], 69%; in test [6], 113%; in test [7], 71%; in [9], 83%. The residual activity is 127% in [19]; 137% in test [20]; 98% in [10]; 83% in [11]; 80% in test [12]; 70% in test [13]. For the same molecule, the residual activity in test [14] is 80%; in test [15], 31%; in test [16], 132%; in test [17], 63%.

In the case of `O=c1cc(N2CCOCC2)oc2c1ccc1ccccc12`, the residual activity in test [1] is 71%; in test [2], 89%; in [3] it was 88%; in [8], 96%; in test [9], 94%; in [19], 108%. The residual activity in [20] came to 91%; in test [10] it was 103%; in [11] it was 97%; in [12], 83%; in test [13], 88%; in [14] it was 96%. Moreover, the figures for the residual activity in test [15], in test [17] and in test [18] were 88%, 98% and 96%, respectively.

As to `O=C(c1ccccc1)c1ccc(N2CCOCC2)cc1O`, the residual activity in test [1] came to 77%; in test [2], 95%; in test [3], 99%; in test [5], 93%; in [13], 89%; in [14] it was 117%. Further, the residual activity in test [15] amounted to 93%; in test [16], 131%; in [17], 75%.
